From PubChem BioAssay AID488930 (Broad Institute, 2010) come the findings set out here.

Entries with a potency or affinity are not part of this list. Results filed as inconclusive are left out. The source made the active and inactive calls.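 The calls were made as follows: active = compounds whose fitted half-maximal concentration is at most ten times their top tested dose; inconclusive = flat curve with 30 to 70% inhibition, or poor fit; inactive = the rest.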

The nature of this assay: C. albicans growth inhibition with fluconazole, dose response, antifungal resistance reversal project, CaCi-2 strain, Alamar Blue, dry powder, set 2 (AID 488930). The note with it: C. albicans CaCi-2 (fluconazole-resistant clinical isolate) + fluconazole, 48 h; series mostly up to 6 µM. In general terms: Resazurin is reduced to fluorescent resorufin, in cell work by metabolically active cells.
For `O=C(c1ccc(Cl)cc1)N1CCN(c2ccncc2)CC1`, the outcome was inactive.
In the case of `O=C(Nc1ccc(Cl)cc1)N1CCN(c2ccnc3cc(Cl)ccc23)CC1` it was “inactive”; in that of `CCCC(=O)N1CCN(c2ccnc3cc(Cl)ccc23)CC1`, “inactive”.
For `COCCC(=O)N1CCN(c2ccnc3cc(Cl)ccc23)CC1` the value was “inactive”; for `O=C(c1ccc(Cl)cc1)N1CCCN(c2ccnc3cc(Cl)ccc23)CC1`, “inactive”.
In the case of `O=C(c1ccc(Cl)cc1)N1CCNCC1` it was “inactive”; in that of `O=C(c1ccccc1Cl)N1CCN(c2ccnc3cc(Cl)ccc23)CC1`, “inactive”.
Consider `Cc1cc(N2CCN(C(=O)c3ccc(Cl)cc3)CC2)c2ccc(F)cc2n1`, for which the outcome was inactive.
In the case of `O=C(c1ccc(Cl)cc1)N1CCN(c2ccnc3ccccc23)CC1` it was “inactive”; in that of `O=C(c1ccc(Cl)cc1)N1CCN(c2ncnc3nc[nH]c23)CC1`, “inactive”.
For `O=C(c1ccc(Cl)cc1)N1CCN(c2ncnc3ccccc23)CC1`, the result was inactive.
In the case of `COc1ccnc(N2CCN(C(=O)c3ccc(Cl)cc3)CC2)c1` it was “inactive”.
For `Clc1ccc2c(N3CCNCC3)ccnc2c1`, the result was inactive.
In the case of `COc1cccc2c(N3CCN(C(=O)c4ccc(Cl)cc4)CC3)cc(C)nc12` it was “inactive”.
In the case of `O=C(O)Cn1nc(-c2ccccc2)c2ccccc21` it was “inactive”.
For `COc1ccc2c(N3CCN(C(=O)c4ccc(Cl)cc4)CC3)ccnc2c1` the value was “inactive”; for `Cc1cc(N2CCN(C(=O)c3ccc(Cl)cc3)CC2)c2ccccc2n1`, “inactive”.
As to `N#Cc1ccc(N2CCN(C(=O)c3ccc(Cl)cc3)CC2)nc1`, the outcome was inactive.
For `O=C(c1ccc(Cl)cc1)N1CCN(c2cccnc2)CC1` the value was “inactive”.
